# Laboratory results: PubChem BioAssay (Tox21)
# Values without a mark were called inactive. Records with an inconclusive call do not appear. Entries that show only a call come without a potency. Activity calls are given as the source filed them. Unless noted, calls follow the shape of the full dose curve.
# Tests used:
# [1] = Nuclear factor erythroid 2-related factor 2/antioxidant responsive element (Nrf2/ARE) small molecule agonists: qHTS cell viability counter screen in human keratinocytes (AID 1919968; active = well fitted curve in the direction sought with a large enough effect in the repeat runs; an effect the other way counts as inactive or inconclusive; also: nearly all actives have a fitted effect of over 55% in size; also: potency is read from the fitted curve at half-maximal effect)
# Outline: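 KeratinoSens cells (HaCaT keratinocytes stably carrying an ARE-luciferase reporter) were seeded at 1,500 cells/well and rested 5 h at 37 C/5% CO2. They were then exposed to compounds in DMSO for 23 h. Viability was read by CellTiter-Fluor fluorescence after 1 h.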
# [2] = Nuclear factor erythroid 2-related factor 2/antioxidant responsive element (Nrf2/ARE) small molecule agonists: luciferase reporter gene qHTS assay in human keratinocytes (AID 1919969); also: nearly all actives have a fitted effect of over 35% in size
# [3] = molecular target: Gonadotropin-releasing hormone receptor (Homo sapiens) (UniProt P30968); assay: Human gonadotropin-releasing hormone receptor (GnRHR) small molecule agonists, calcium flux assay in GnRHR-HEK293 cells (AID 1920063); also: nearly all actives have a fitted effect of over 35% in size
# Outline: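 HEK293 cells stably expressing human GnRHR were plated 18 h at 37 °C, loaded with calcium dye 1 h at 37 °C, then given compound in agonist mode; fluorescence (Ex/Em 480/540) read kinetically for 3 min at 1 s intervals.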
# [4] = molecular target: KiSS-1 receptor (Homo sapiens) (UniProt Q969F8); assay: Human kisspeptin (KISS1R) small molecule agonists, calcium flux assay in KISS1R-HEK293 cells (AID 1920064; active = well fitted curve in the direction sought with a large enough effect in the repeat runs; an effect the other way counts as inactive or inconclusive)
# Outline: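 HEK293 cells stably expressing human KISS1R were plated 18 h at 37 °C, loaded with calcium dye for 1 h at 37 °C, then given compound by pin tool. Fluorescence (Ex/Em 480/540) was read kinetically for 3 min.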
# [5] = G protein-coupled receptor (GPCR) small molecule agonists, calcium flux assay: HEK293 wild type cell line counter screen (AID 1920065)
# Outline: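 Cells were plated and cultured 18 h at 37 C/5% CO2, then loaded with calcium dye for 1 h at 37 C. Compounds in DMSO were pin-transferred in agonist mode, and fluorescence (Ex/Em 480/540) was read kinetically for 3 min at 1 s intervals.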
# [6] = p53 small molecule agonists, cell-based qHTS assay with human liver microsomes (AID 1963577);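 also: p53 response element beta-lactamase reporter cells with liver microsomes plus NADPH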
# Outline: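 In this qHTS, p53 response-element beta-lactamase cells receive test compound together with a microsome/NADPH activating system (0.5 mg/mL final each) and are incubated 16 h at 37 C before LiveBLAzer fluorescence detection.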
# [7] = p53 small molecule agonists, cell-based qHTS assay with rat liver microsomes (AID 1963578)
# Outline: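 Agonist mode in p53RE-bla reporter cells, with compounds co-incubated 16 h at 37 C alongside 0.5 mg/mL rat liver microsomes and 0.5 mg/mL NADPH (final), followed by a 2 h LiveBLAzer detection step.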
# [8] = p53 small molecule agonists, cell-based qHTS assay with human liver microsomes: qHTS cell viability counter screen (AID 1963579); also: nearly all actives have a fitted effect of over 45% in size
# Outline: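 Metabolically activated exposure: compounds, human liver microsomes and NADPH (0.5 mg/mL final apiece) were added to p53RE-bla cells seeded 5 h earlier, left 16 h at 37 C, and then assessed for viability by CellTiter-Glo luminescence.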
# [9] = p53 small molecule agonists, cell-based qHTS assay with rat liver microsomes: qHTS cell viability counter screen (AID 1963580); also: nearly all actives have a fitted effect of over 45% in size; also: potency is read from the fitted curve at half-maximal effect
# Outline: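 p53RE-bla HCT-116 cells (4,000/well) rested 5 h at 37 C, then given Tox21 compounds in DMSO with rat liver microsomes (0.5 mg/mL final) plus NADPH (0.5 mg/mL final) for 16 h at 37 C. Viability read by CellTiter-Glo luminescence after 30 min at room temperature.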
# [10] = p53 small molecule agonists, cell-based qHTS assay: qHTS cell viability counter screen (AID 1963581); also: nearly all actives have a fitted effect of over 45% in size
# Outline: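 p53RE-bla HCT-116 cells were exposed to compounds for 16 h at 37 C; after the beta-lactamase FRET read in the same wells, CellTiter-Glo was added and luminescence (intracellular ATP) read after 30 min at room temperature.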
# [11] = p53 small molecule agonists, cell-based qHTS assay (AID 1963582; active = well fitted activation curve with a large enough effect in the signal ratio in the repeat runs, not every such curve was filed as active; the % refers to the signal ratio)
# Outline: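 p53RE-bla beta-lactamase reporter cells rested 5 h at 37 C/5% CO2, then received compounds in DMSO by pin transfer and were incubated 16 h at 37 C. LiveBLAzer B/G FRET substrate was loaded for 2 h at room temperature before fluorescence reading.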
# [12] = molecular target: 5-hydroxytryptamine receptor 2A (Homo sapiens) (UniProt P28223); assay: 5-hydroxytryptamine receptor 2A (HTR2A) small molecule agonists, cell-based qHTS assay (AID 1963587); also: nearly all actives have a fitted effect of over 30% in size
# Outline: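 HTR2A-CHO cells, plated 18 h at 37 C/5% CO2, dye-loaded 1 h at 37 C; compounds in DMSO added by pin tool (agonist mode). Intracellular calcium flux read as kinetic fluorescence on FDSS over 2 min at 1 s intervals.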
# [13] = molecular target: Muscarinic acetylcholine receptor M1 (Homo sapiens) (UniProt P11229); assay: Cholinergic receptor muscarinic 1 (CHRM1) small molecule antagonists, cell-based qHTS assay (AID 1963588); also: nearly all actives have a fitted effect of over 40% in size
# Outline: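 CHRM1-CHO calcium-flux assay, antagonist mode. Cells were seeded 18 h, dye-loaded 1 h at 37 C and given compound for 5 min at RT, then acetylcholine was added at 50nM. FDSS fluorescence was read 3 min; 15 concentrations, three runs.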
# [14] = molecular target: Muscarinic acetylcholine receptor M1 (Homo sapiens) (UniProt P11229); assay: Cholinergic receptor muscarinic 1 (CHRM1) small molecule agonists, cell-based qHTS assay (AID 1963589); also: nearly all actives have a fitted effect of over 35% in size
# Outline: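 CHO cells stably expressing human CHRM1, seeded 18 h at 37 C/5% CO2, dye-loaded 1 h at 37 C, then given compound in agonist mode; intracellular calcium fluorescence read kinetically at 1 s intervals. Fifteen concentrations, three independent runs.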
# [15] = cAMP Responsive Elements (CRE) small molecule agonists, cell-based qHTS assay (AID 1963590)
# Outline: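 CRE-bla HEK 293T cells in DMEM with 10% dialyzed FBS, NEAA, pyruvate and 25 mM HEPES were plated 18 h at 37 C/5% CO2, then exposed to compounds in DMSO for 3 h before LiveBLAzer B/G FRET substrate addition.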
# [16] = cAMP Responsive Elements (CRE) small molecule antagonists, cell-based qHTS assay (AID 1963591; active = well fitted inhibition curve with a large enough effect in the signal ratio in the repeat runs, not every such curve was filed as active; the % refers to the signal ratio)
# Outline: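 CRE-bla HEK293T cells were plated 18 h at 37 °C/5% CO2, pinned with compound in DMSO, then stimulated with NKH477 at 0.25 uM final for 3 h. LiveBLAzer B/G FRET substrate was added and plates incubated 2 h at room temperature.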
# [17] = molecular target: Beta-2 adrenergic receptor (Homo sapiens) (UniProt P07550); assay: Adrenergic beta2 receptor (ADRB2) small molecule antagonists, cell-based qHTS assay (AID 1963592); also: series mostly up to about 92 µM; nearly all actives have a fitted effect of over 50% in size
# Outline: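 Cells (CHO, stable ADRB2 overexpression) incubated 18-20hr at 37C; compounds added from DMSO; agonist mix (1nM isoproterenol, 100uM IBMX, 25uM Ro-20-1724) added; 0.5hr RT; d2-cAMP and anti-cAMP-cryptate added; 1hr RT; 665/615 nm read.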
# [18] = molecular target: D(2) dopamine receptor (Homo sapiens) (UniProt P14416); assay: Dopamine D2 receptor (DRD2) small molecule agonists, cell-based qHTS assay (AID 1963594); also: nearly all actives have a fitted effect of over 35% in size
# Outline: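 HEK293 cells stably expressing DRD2 were cultured 24 h at 37 C, then given Ro20-1724 (0.1 mM final) and compounds for 10 min at room temperature. NKH477 (200nM) was then added for 30 min. cAMP was read by HTRF.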
# [19] = molecular target: D(2) dopamine receptor (Homo sapiens) (UniProt P14416); assay: Dopamine D2 receptor (DRD2) small molecule antagonists, cell-based qHTS assay (AID 1963595; active = well fitted inhibition curve with a large enough effect in the signal ratio in the repeat runs, with a control signal flat; the % refers to the signal ratio)
# Outline: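 HEK293 cells stably expressing DRD2, preincubated with 0.1 mM Ro20-1724 and compounds 10 min, were stimulated with 200 nM NKH477 plus 12 nM quinpirole for 30 min at room temperature; cAMP measured by HTRF (665/620 nm).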
# [20] = molecular target: Beta-2 adrenergic receptor (Homo sapiens) (UniProt P07550); assay: Adrenergic beta2 receptor (ADRB2) small molecule agonists, cell-based qHTS assay (AID 1963593);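 also: CHO cells stably overexpressing human ADRB2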
# Outline: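 CHO cells stably over-expressing ADRB2 were plated overnight at 37C, then dosed with compounds plus a stimulation mix containing 100uM IBMX and 25uM Ro-20-1724 for 0.5hr at room temperature. cAMP was measured by HTRF competition, 1hr.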
# Sequence of 5-hydroxytryptamine receptor 2A (Homo sapiens) (P28223 whole entry, looked up): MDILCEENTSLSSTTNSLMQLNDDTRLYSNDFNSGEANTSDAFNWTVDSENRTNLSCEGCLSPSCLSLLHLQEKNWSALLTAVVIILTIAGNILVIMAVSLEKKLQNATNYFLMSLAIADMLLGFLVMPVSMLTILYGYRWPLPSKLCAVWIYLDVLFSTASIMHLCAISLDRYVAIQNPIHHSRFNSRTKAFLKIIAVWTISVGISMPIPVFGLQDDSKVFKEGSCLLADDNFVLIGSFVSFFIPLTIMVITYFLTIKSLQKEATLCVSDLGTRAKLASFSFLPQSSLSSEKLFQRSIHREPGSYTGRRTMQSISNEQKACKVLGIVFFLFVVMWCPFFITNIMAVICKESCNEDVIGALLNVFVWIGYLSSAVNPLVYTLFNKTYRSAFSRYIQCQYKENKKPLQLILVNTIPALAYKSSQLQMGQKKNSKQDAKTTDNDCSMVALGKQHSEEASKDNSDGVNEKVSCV
# Sequence of Beta-2 adrenergic receptor (Homo sapiens) (P07550 whole entry, looked up): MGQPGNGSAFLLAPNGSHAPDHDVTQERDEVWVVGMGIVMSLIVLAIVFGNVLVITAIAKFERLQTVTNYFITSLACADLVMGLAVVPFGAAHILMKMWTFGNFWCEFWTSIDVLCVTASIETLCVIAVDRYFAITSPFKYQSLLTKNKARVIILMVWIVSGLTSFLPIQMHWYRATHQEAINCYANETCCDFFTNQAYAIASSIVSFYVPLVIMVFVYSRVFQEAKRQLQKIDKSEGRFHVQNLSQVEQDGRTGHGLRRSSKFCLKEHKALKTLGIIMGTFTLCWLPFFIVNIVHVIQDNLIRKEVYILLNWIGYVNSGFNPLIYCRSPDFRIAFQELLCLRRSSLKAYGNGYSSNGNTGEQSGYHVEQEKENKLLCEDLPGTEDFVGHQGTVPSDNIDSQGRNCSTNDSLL
# Sequence of Muscarinic acetylcholine receptor M1 (Homo sapiens) (P11229 whole entry, looked up): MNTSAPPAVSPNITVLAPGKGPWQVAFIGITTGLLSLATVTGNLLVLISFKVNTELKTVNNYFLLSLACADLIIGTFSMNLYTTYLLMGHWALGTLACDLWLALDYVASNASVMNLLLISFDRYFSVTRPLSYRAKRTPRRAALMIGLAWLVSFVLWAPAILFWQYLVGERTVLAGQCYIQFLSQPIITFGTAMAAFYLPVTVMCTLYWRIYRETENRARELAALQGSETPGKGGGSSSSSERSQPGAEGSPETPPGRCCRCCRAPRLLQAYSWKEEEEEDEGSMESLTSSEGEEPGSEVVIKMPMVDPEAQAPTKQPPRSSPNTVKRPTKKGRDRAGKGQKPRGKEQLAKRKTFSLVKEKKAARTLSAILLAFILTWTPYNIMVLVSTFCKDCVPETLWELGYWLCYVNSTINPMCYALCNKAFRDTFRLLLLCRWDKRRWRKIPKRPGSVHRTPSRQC
# Sequence of D(2) dopamine receptor (Homo sapiens) (P14416 whole entry, looked up): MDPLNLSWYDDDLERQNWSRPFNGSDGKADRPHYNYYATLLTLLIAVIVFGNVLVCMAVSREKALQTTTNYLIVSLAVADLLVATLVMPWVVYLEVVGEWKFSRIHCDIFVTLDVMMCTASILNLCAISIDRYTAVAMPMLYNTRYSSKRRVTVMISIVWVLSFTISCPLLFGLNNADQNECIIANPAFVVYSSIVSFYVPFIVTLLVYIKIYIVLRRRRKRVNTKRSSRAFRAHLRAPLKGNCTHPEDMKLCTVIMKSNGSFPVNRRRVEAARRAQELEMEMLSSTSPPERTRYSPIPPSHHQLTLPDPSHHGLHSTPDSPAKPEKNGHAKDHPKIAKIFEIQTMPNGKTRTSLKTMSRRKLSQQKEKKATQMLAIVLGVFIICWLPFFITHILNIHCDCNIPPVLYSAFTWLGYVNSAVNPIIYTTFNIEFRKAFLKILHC
# Sequence of Gonadotropin-releasing hormone receptor (Homo sapiens) (P30968 whole entry, looked up): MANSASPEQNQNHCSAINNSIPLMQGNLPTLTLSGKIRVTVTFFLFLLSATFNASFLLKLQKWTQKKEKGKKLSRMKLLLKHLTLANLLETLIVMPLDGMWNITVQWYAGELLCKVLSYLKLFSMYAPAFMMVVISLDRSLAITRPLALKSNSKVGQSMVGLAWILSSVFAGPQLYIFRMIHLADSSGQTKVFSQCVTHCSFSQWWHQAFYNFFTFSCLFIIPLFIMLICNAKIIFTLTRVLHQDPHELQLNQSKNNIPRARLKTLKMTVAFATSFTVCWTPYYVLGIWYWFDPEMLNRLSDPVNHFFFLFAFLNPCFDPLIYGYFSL
# Sequence of KiSS-1 receptor (Homo sapiens) (Q969F8 whole entry, looked up): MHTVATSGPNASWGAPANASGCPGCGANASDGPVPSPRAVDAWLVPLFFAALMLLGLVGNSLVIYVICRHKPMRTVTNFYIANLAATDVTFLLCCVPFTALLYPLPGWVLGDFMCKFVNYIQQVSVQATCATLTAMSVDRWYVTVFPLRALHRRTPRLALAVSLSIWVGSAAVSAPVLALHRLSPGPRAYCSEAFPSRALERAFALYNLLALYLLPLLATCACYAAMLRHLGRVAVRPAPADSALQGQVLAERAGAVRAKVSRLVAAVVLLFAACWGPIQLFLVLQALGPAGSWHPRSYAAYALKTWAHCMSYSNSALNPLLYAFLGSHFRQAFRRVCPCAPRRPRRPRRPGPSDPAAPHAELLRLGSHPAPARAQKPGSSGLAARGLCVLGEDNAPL
smiles,measurement,setting,value
OC[C@@H](O)[C@@H](O)CO,Potency,[1],inactive
same,Potency,[2],inactive
same,Potency,[3],inactive
same,outcome,[4],inactive
same,outcome,[5],inactive
same,Potency,[6],inactive
same,Potency,[7],inactive
same,Potency,[8],inactive
same,Potency,[9],inactive
same,Potency,[10],inactive
same,Potency,[11],inactive
same,Potency,[12],inactive
same,Potency,[13],inactive
same,Potency,[14],inactive
same,Potency,[15],inactive
same,Potency,[16],inactive
same,Potency,[17],inactive
same,Potency,[18],inactive
same,Potency,[19],inactive
O=C(OOC(=O)c1ccccc1)c1ccccc1,Potency,[1],inactive
same,Potency,[2],inactive
same,Potency,[3],inactive
same,outcome,[4],inactive
same,outcome,[5],inactive
same,Potency,[6],inactive
same,Potency,[7],inactive
same,Potency,[8],inactive
same,Potency,[9],inactive
same,Potency,[10],inactive
same,Potency,[11],inactive
same,Potency,[12],inactive
same,Potency,[13],inactive
same,Potency,[14],inactive
same,Potency,[15],inactive
same,Potency,[16],inactive
same,Potency,[17],inactive
same,Potency,[18],inactive
Cc1cc(=O)oc2cc(O)cc(O)c12,Potency,[1],inactive
same,Potency,[2],inactive
same,Potency,[3],inactive
same,outcome,[4],inactive
same,outcome,[5],inactive
same,Potency,[6],inactive
same,Potency,[7],inactive
same,Potency,[8],inactive
same,Potency,[9],inactive
same,Potency,[10],inactive
same,Potency,[11],inactive
same,Potency,[14],inactive
same,Potency,[17],inactive
same,Potency,[18],inactive
same,Potency,[19],inactive
COc1cccc(-c2ccc(/C=C\CN3CCCCCC3)cc2Cl)c1,Potency,[1],38.4 µM (active)
same,Potency,[2],inactive
same,Potency,[3],inactive
same,outcome,[4],inactive
same,outcome,[5],inactive
same,Potency,[6],inactive
same,Potency,[7],inactive
same,Potency,[8],inactive
same,Potency,[9],40.6 µM (active)
same,Potency,[10],inactive
same,Potency,[11],inactive
same,Potency,[14],inactive
same,Potency,[17],inactive
same,Potency,[20],inactive
O=c1cc[nH]cc1,Potency,[1],inactive
same,Potency,[2],inactive
same,Potency,[3],inactive
same,outcome,[4],inactive
same,outcome,[5],inactive
same,Potency,[6],inactive
same,Potency,[7],inactive
same,Potency,[8],inactive
same,Potency,[9],inactive
same,Potency,[10],inactive
same,Potency,[11],inactive
same,Potency,[12],inactive
same,Potency,[13],inactive
same,Potency,[14],inactive
same,Potency,[15],inactive
same,Potency,[16],inactive
same,Potency,[17],inactive
same,Potency,[18],inactive
same,Potency,[19],inactive
O=c1[nH]c(=O)c2[nH]c(=O)[nH]c2[nH]1,"activity change, negative = cytotoxicity",[1],13.3% [at 8.39 µM]
same,"activity, positive = activation",[2],2.42% [at 8.39 µM]
same,activity change,[3],"-0.425% [at 5.22 µM, stronger effect = higher value]"
same,activation,[4],-0.365% [at 6.97 µM]
same,activation,[5],1.57% [at 5.23 µM]
same,activation,[6],-6.75% [at 5.99 µM]
same,activation,[7],1.18% [at 5.99 µM]
same,"activity change, negative = cytotoxicity",[8],-5.03% [at 5.99 µM]
same,"activity change, negative = cytotoxicity",[9],-22.6% [at 5.99 µM]
same,"activity change, negative = cytotoxicity",[10],-12.2% [at 5.99 µM]
same,activation,[11],1.49% [at 5.99 µM]
same,activation,[12],-9.75% [at 7.02 µM]
same,"activity, negative = inhibition",[13],3.65% [at 5.58 µM]
same,activation,[14],-0.246% [at 6.97 µM]
same,activation,[15],1.51% [at 8.39 µM]
same,"activity change, negative = inhibition",[16],-5.1% [at 8.39 µM]
same,"activity change, negative = inhibition",[17],-4.56% [at 8.39 µM]
same,activation,[20],11.5% [at 8.39 µM]
same,activation,[18],0.309% [at 8.39 µM]
same,"activity change, negative = inhibition",[19],-2.53% [at 8.38 µM]
